Most compounds without a hit are left out; they make up all but 6.8% or so of the library.
HCV NS3h FP: hepatitis C NS3 helicase inhibition, primary screen; NS3h Cy5-dT15 DNA binding, fluorescence polarization; inhibition, % at 100 µM; actives 1.6% (n = 16,000); AID 687043;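 active = inhibition above the average over every tested compound plus 3 SD, cut at about 40% in these data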
Cy5 interf NS3h: counter-screen for HCV NS3 helicase inhibitors: fluorescence interference. Cy5-dT15 DNA with NS3h; actives lie on both sides; signal over control mean, under 1 quenches. fluorescence interference ratio at 100 µM. actives 6% (n = 16,000);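 active = compound fluorescence over control fluorescence at most 0.8, a quencher, or at least a set upper limit, an enhancer; inactive = ratio between 0.8 and the set upper limit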
Starred values were filed as active, the others as inactive.

SMILES	HCV NS3h FP	Cy5 interf NS3h
CC(Nc1cc(N2CCN(C)CC2)ccc1[N+](=O)[O-])c1ccc(Br)cc1 (stereo unspecified)	18.8	0.899
O=C(c1cccnc1)N1CCNCC1	-14.5	0.942
COc1ccccc1N1COc2ccc3ccccc3c2C1	12.4	0.974
CC1=C(C(=O)OCCc2ccccc2)C(c2coc3ccccc3c2=O)C2=C(CCCC2=O)N1 (stereo unspecified)	-0.7	1.09
C=CCN1C(=O)/C(=C/c2ccccc2OCc2ccccc2Cl)SC1=S	9.6	0.645*
Cc1ccc(-c2ccc(C=C3C(=O)NC(=O)NC3=O)o2)c([N+](=O)[O-])c1	41.3*	0.721*
O=C(NCc1ccco1)c1nn2c(c1Br)NC(c1cccs1)CC2C(F)(F)F (stereo unspecified)	9.9	1.01
Cc1ccc(-n2c(C)cc(/C=C(\C#N)C(=O)Nc3ccccc3)c2C)cc1C	5.8	0.982
O=C1/C(=C/c2ccc(Br)o2)SC(=S)N1c1cccc(C(F)(F)F)c1	2.7	0.858
COc1ccccc1/C=N\n1cnnc1	4.2	0.992
CCCCOC(=O)c1ccc(NC(C)=O)cc1	11.4	0.685*
Nc1nnnn1/N=C\c1ccc(C=O)cc1	-9.4	0.711*
O=C(Nc1cc(C(F)(F)F)ccc1Cl)C(c1ccccc1)c1ccccc1	25.2	0.771*
COc1ccc(C(=O)Nc2ccc(Cl)cc2C)cc1OC	8.7	0.783*
COc1ccc(S(=O)(=O)N(CCc2ccccc2)CC(=O)Nc2ccc(Br)cc2)cc1OC	10.9	1.03
CCc1ccccc1NC(=O)[C@H]1CC=CC[C@H]1C(=O)O	18.6	0.739*
O=C(Nc1ccc(NC(=O)c2ccccc2Br)cc1)c1ccccc1Br	8.6	0.956
Cc1ccc(OCC(=O)Nc2c(C)cccc2C(C)C)c(C(C)(C)C)c1	4.6	0.919
COc1ccc(C2CC(c3ccc(C)cc3)=NN2C(C)=O)cc1OC (stereo unspecified)	3.3	1
CC(C)c1ccc(N2C(=O)CSC23C(=O)Nc2ccccc23)cc1 (stereo unspecified)	-8.4	0.981
CCOc1c(Br)cc(/C=C(\C#N)c2nn(CCO)c(N)c2C#N)cc1OC	-24.7	0.792*
O=[N+]([O-])c1ccc(N2CCOCC2)cc1[N+](=O)[O-]	-13.6	1.07
Cc1cccc(C(=O)Nc2nc3ccc(Br)cc3s2)c1	7.3	1.12
O=C(CSc1nnc(-c2ccc(Cl)cc2Cl)o1)Nc1ccccc1	1.3	1.01
O=C(Nc1ccc2c(c1)oc1ccccc12)c1c(Cl)cccc1Cl	10.8	0.996
SMILES	HCV NS3h FP	Cy5 interf NS3h
COc1ccc(C(=O)Nc2ccc(C)cc2C)cc1OC	6.5	1.04
Cc1ccc(C2CC(C(F)(F)F)n3nc(C(=O)N4CCN(Cc5ccccc5)CC4)cc3N2)cc1 (stereo unspecified)	11.0	0.761*
Cc1ccc(C2CC(C(F)(F)F)n3nc(C(=O)N4CCN(c5ccc(F)cc5)CC4)c(Cl)c3N2)cc1 (stereo unspecified)	10.5	0.49*
COc1cc(C=C2C(=O)N(C)C(=O)N(C)C2=O)ccc1OCc1ccccc1Cl	5.3	1.04
Cc1ccc(S(=O)(=O)N2CCN(S(=O)(=O)c3ccc(C)cc3)C2c2ccc(N(C)C)cc2)cc1	13.5	0.944
COc1ccc(Cl)cc1N(CC(=O)NCC(C)C)S(=O)(=O)c1ccc(C)c([N+](=O)[O-])c1	18.6	0.708*
Cc1ccc(C2CC(C(F)(F)F)n3nc(C(=O)Nc4ccc(C(C)O)cc4)cc3N2)cc1 (stereo unspecified)	7.7	0.643*
CC(=O)Nc1ccc(S(=O)(=O)NC(c2ccccc2)c2ccccc2)cc1	12.4	1.12
COc1ccccc1N=C(NOC(C)=O)c1nonc1N	3.8	1.03
CC(O)c1cccc(NC(=O)c2cc3n(n2)C(C(F)(F)F)CC(c2ccc(F)cc2)N3)c1 (stereo unspecified)	14.7	0.959
Cc1ccc2nsnc2c1NC(=O)c1cccc(Cl)c1	10.7	1.09
COC(=O)COc1ccc(/C=C2/C(=O)N(c3ccccc3)N=C2C)cc1	9.6	1.08
COc1ccc(C2=C/C(=C/c3ccc([N+](=O)[O-])cc3)C(=O)O2)c(OC)c1	8.7	0.668*
COc1ccc(-c2cc(=O)n3[nH]c(-c4ccc(Br)cc4)cc3n2)cc1	5.4	1.1
COc1cc(C=O)cc(Br)c1OCc1ccccc1Cl	8.2	1.02
CCOc1ccc(N(CC(=O)N2CCOCC2)S(C)(=O)=O)cc1	15.9	0.753*
O=C(N1CCSCC1)C(F)(F)C(F)(F)C(F)(F)C(F)(F)F	12.0	0.795*
CC(O)c1ccc(NC(=O)c2cnn3c2NC(c2cccs2)CC3C(F)(F)F)cc1 (stereo unspecified)	4.8	1.02
O=C(COc1cccc2ccccc12)Nc1ccc2c(c1)OCCO2	25.8	0.682*
O=C(Nc1cccc(O)c1)/C(=C/c1cccc([N+](=O)[O-])c1)NC(=O)c1ccccc1	10.2	0.889
COc1ccc(NC(=O)COc2ccc3ccccc3c2)c([N+](=O)[O-])c1	2.2	1.09
CCn1c2ccccc2c2cc(CN3CCN(Cc4cccnc4)CC3)ccc21	-10.1	0.926
COc1cc(OC)cc(C(=O)N2CCN(C3CCC(c4ccccc4)CC3)CC2)c1 (stereo unspecified)	12.8	0.817
Cc1cc(C)cc(NC(=O)c2ccc(F)cc2)c1	11.9	1.02
C=C(C)c1cccc(C(C)(C)NC(=O)NCc2ccccn2)c1	7.1	0.99
SMILES	HCV NS3h FP	Cy5 interf NS3h
O=C(/C=C/c1ccccc1Cl)Nc1ccccc1[N+](=O)[O-]	40.9*	1.08
C=CCNC(=O)C(=O)NCCN1CCOCC1	5.5	1.18
Nc1ccc(C(=O)Nc2cccc(O)c2)cc1	0.9	1.06
O=C(Nc1ccc(S(=O)(=O)N2CCCCCC2)cc1)c1ccc(Cl)cc1Cl	4.3	0.941
COc1ccc(OC)c(NC(=S)NC(=O)/C=C/c2ccccc2)c1	4.7	1.01
CCOC(=O)c1c(C)oc2cc(S(=O)(=O)O)c(O)cc12	14.6	0.95
O=C(O)CSCc1cccc([N+](=O)[O-])c1	5.0	0.702*
COc1ccc(NC(=O)CSc2nc3ccccc3s2)c(OC)c1	4.0	0.626*
COC(=O)C1=C(C)N(c2ccc(Cl)cc2)/C(=C\c2ccc(OCC(=O)Nc3ccccc3OC)cc2)C1=O	11.1	1.02
COc1ccc(C2NC(c3ccc(OC)cc3)C(c3ccccc3)C(=O)C2c2ccccc2)cc1 (stereo unspecified)	18.0	0.716*
COc1ccc(C2CC(C(F)(F)F)n3nc(C(=O)Nc4cc(C(F)(F)F)ccc4Cl)c(Cl)c3N2)cc1OC (stereo unspecified)	5.2	0.945
COc1cccc(N2C(=O)C(=O)C(=C(O)c3ccccc3)C2c2ccccc2OC)c1 (stereo unspecified)	-0.7	0.974
O=C(CCCN1C(=O)c2ccccc2C1=O)Nc1ccccc1C(=O)N1CCOCC1	-3.7	0.969
COc1ccc(NC(=O)CSc2ccncc2)c([N+](=O)[O-])c1	-0.6	0.64*
CC1=NN(c2cccc(C(=O)O)c2)C(=O)/C1=C\c1ccc(-c2cc([N+](=O)[O-])ccc2C)o1	8.1	0.971
COc1cc(C=C2C(=O)N(C)C(=O)N(C)C2=O)ccc1Oc1ccc([N+](=O)[O-])cn1	30.3	0.792*
O=C1NC(=S)N(c2ccc(Br)cc2)C(=O)/C1=C/c1ccc(O)c(Cl)c1	26.8	0.937
O=C(CSCc1cccc(Br)c1)N=Nc1c(O)[nH]c2ccccc12	15.5	0.804*
O=C(Nc1ccc(OC(F)(F)F)cc1)c1cc2n(n1)C(C(F)(F)F)CC(c1cccs1)N2 (stereo unspecified)	8.7	0.71*
N/C(Cc1ccc([N+](=O)[O-])cc1)=N/OC(=O)c1cccc(I)c1	13.6	1.14
